The source of these data is PubChem BioAssay AID651599 (National Center for Advancing Translational Sciences (NCATS), 2012).

Results filed as inconclusive are left out. A call without a number means that no potency is given here. The source made the active and inactive calls. Calls follow the shape of the dose curve; as a rule, active = well fitted inhibition curve with a large enough effect; inconclusive = small, poorly fitted or top-dose-only effect; inactive = no such curve, though single readings can be large or run the other way.
Potency is read from the fitted curve at half-maximal effect.

The target in this test is Tumor susceptibility gene 101 protein (Homo sapiens) (UniProt Q99816). The experiment in a line: qHTS Assay for Iinhibitors of HIV-1 Budding by Blocking the Interaction of PTAP/TSG101: Hit Validation in TR assay. To be noted: Tsg101 binding domain + Texas Red-labeled PTAP peptide, fluorescence polarization, 20 min; series mostly up to 57.5 µM. An outline of the steps: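 Fluorescence polarization: Tsg101 binding domain (10 uM final) with Texas Red-labelled PTAP peptide (50 nM final) in HEPES pH 7.5, 0.15 M NaCl, Tween 20, EDTA, TCEP; 20 min binding at room temperature after compound addition.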
Chain of Tumor susceptibility gene 101 protein (Homo sapiens) (Q99816 whole entry, looked up, the tested form may be a part): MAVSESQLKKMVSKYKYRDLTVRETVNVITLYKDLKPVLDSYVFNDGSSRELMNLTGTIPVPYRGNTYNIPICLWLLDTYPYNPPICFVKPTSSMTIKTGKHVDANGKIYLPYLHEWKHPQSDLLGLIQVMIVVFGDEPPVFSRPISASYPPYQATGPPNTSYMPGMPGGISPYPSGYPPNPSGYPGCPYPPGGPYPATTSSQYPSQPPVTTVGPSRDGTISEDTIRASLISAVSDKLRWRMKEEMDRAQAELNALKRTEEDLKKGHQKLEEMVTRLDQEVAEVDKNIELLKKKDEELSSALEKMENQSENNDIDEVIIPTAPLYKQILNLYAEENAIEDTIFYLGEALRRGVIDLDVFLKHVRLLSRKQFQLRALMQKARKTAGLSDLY
As for `Cc1ccc(N2C3=C(C(=O)CC(C)(C)C3)C(c3cn(C)nc3C)C3=C2CC(C)(C)CC3=O)cc1`, the Potency entry is “inactive”.

As to `N#C/C(=C\c1ccccn1)c1nc2ccccc2s1`, the Potency entry is “inactive”.

Consider `O=C1CCCC2=C1Sc1ccc(Cl)cc1N2`, for which the Potency result is “inactive”.

With `O=S(=O)(Nc1cccc(-c2ccc(N3CCCCCC3)nn2)c1)c1cccc(F)c1`, the Potency entry is “inactive”.

As for `CCN(CC)c1ccc(/C=c2\sc3nc4ccccc4n3c2=O)c(O)c1`, the Potency entry was “inactive”.

Take `CCN(CC)c1ccc(/C=C(/C#N)c2nc3ccc(C)cc3[nH]2)c(OC(C)C)c1`: the Potency result is “inactive”.

Consider `N=c1oc2ccc3ccccc3c2cc1-c1nc(-c2ccccc2)cs1`, for which the Potency result is “inactive”.

As to `CCCCCn1nc(-c2ccccc2)c2nc3ccccc3nc21`, the Potency result was “inactive”.

With `O=c1cc2oc3cc(O)c(O)cc3c(-c3ccccc3O)c-2cc1O`, the Potency was 16.3 µM (active).

With `Nc1ccc2c3c(cccc13)C(=O)N(c1ccccc1)C2=O`, the Potency result was “inactive”.

For `Cc1ccc(-c2nc(C=Nc3ccc(O)cc3)c(O)o2)cc1`, the Potency result is “inactive”.

For the compound `Nc1c(C(=O)O)sc2nc(-c3ccccc3)cc(-c3ccc(Cl)cc3)c12`, the Potency result was “inactive”.

For the compound `ClCc1nc2ccccc2n1Cc1ccccc1`, the Potency entry was “inactive”.

On to `CC[C@@]1(C(=O)OC)N[C@H](CN(C)C(=O)c2ccc(C)cc2)[C@@H]2C(=O)N(Cc3ccccc3)C(=O)[C@@H]21`, for which the Potency entry was “inactive”.

Take `CCN1CCc2c(sc(NC(=O)Nc3ccc(Cl)c(Cl)c3)c2C(N)=O)C1`: the Potency result is “inactive”.

Consider `Cc1cc(=O)oc(C)c1C(=O)Nc1ccc2ncccc2c1`, for which the Potency entry was “inactive”.

As to `N#Cc1ccsc1NC(=O)CSc1nncs1`, the Potency entry was “inactive”.

Take `Oc1oc(-c2ccccc2)nc1C=Nc1cccc2ccccc12`: the Potency result is “inactive”.

With `COc1ccc(C2C(C(=O)c3cccs3)=C(O)C(=O)N2c2nnc(C)s2)cc1OC` (centres undefined), the Potency result is “inactive”.

Take `Cc1cc(/C=C2\SC(=S)NC2=O)c(C)n1-c1ccccc1`: the Potency result is “inactive”.

As to `CCOC(=O)c1cc2n(c1N)-c1ccccc1C2=O`, the Potency entry is “inactive”.

Take `COc1ccccc1N1C(=O)C2C(C(=O)c3ccccc3)=NN(c3ccc(C)cc3)C2C1=O` (centres undefined): the Potency entry was “inactive”.

As for `C/C(O)=c1/ccc2cccc3nc(C)nc1c23`, the Potency result is “inactive”.

As for `COc1cc(OC)c(-c2c3cc(O)c(=O)cc-3oc3cc(O)c(O)cc23)cc1OC`, the Potency entry was “inactive”.

As for `Cn1c(=O)c(Nc2ccc(O)cc2)c2c3c(cccc31)C(=O)c1ccccc1-2`, the Potency entry was “inactive”.

For `CCN(CC)CCCNc1ccc2ncn3c4ccc(O)cc4c(=O)c1c23`, the Potency entry is “inactive”.

With `CCOC(=O)C1CCCN(c2nc3ccccc3nc2C(C#N)C(=O)NCc2ccccc2)C1` (centres undefined), the Potency entry was “inactive”.

`O=C(/C=C/c1ccc(Cl)cc1Cl)c1nc2ccccc2[nH]1`: the Potency result was “inactive”.

In the case of `COc1cc(-c2cc(-c3ccc(N)cc3)[nH]c(=O)c2C#N)cc(OC)c1OC`, the Potency entry is “inactive”.

Turning to `CCCCCCn1c(=O)[nH]c2nc3cc(N)ccc3nc2c1=O`, the Potency result was “inactive”.

`CCCN1C(=O)/C(=C/C=C2\N(CC)c3ccccc3C2(C)C)SC1=S`: the Potency result was “inactive”.

As to `Fc1ccc(C2=CC(c3ccc(Br)o3)n3ncnc3N2)cc1` (centres undefined), the Potency result was “inactive”.

Turning to `O=C1C=CC(=O)c2c(O)c(CO)c(CO)c(O)c21`, the Potency result was “inactive”.

Regarding `Cc1cccc(CCNC(=O)c2sc3nc4n(c(=O)c3c2C)CCCC4)c1`, the Potency result is “inactive”.

Take `CCN(CC)c1ccc(/C=C/C(=O)c2ccc(Br)cc2)cc1`: the Potency was 16.3 µM (active).

`CCN(CC)c1ccc2cc(-c3nnc(-c4ccncc4)o3)c(=O)oc2c1`: the Potency entry was “inactive”.

As for `O=C(C1=NN(c2ccccc2)C2C(=O)N(c3ccccc3)C(=O)C12)c1ccccc1` (centres undefined), the Potency entry is “inactive”.

Take `CC1=Nc2ccccc2/C1=C\c1nc(-c2ccc(F)cc2)oc1O`: the Potency entry is “inactive”.

Turning to `Cc1cccc(-n2c(O)c(C=Nc3ccc4c(c3)OCO4)c3ccccc3c2=O)n1`, the Potency entry is “inactive”.
